Measured values published in PubChem BioAssay AID1159580 (chemical genetic matrix, 2015).
Values joined by “and” are separate entries in the source; they are usually repeats but may differ in a detail not shown here. Identical values can stand only once. Out of some 5,500 compounds screened, about 2,000 (36%) were called active. Roughly 18% stayed inconclusive and do not appear here. No stated cut-off is given here; in the data, active means normalized growth mostly below about 0.91 (no sharp cut-off); inconclusive means no clear call, values can overlap the other calls; inactive means mostly above about 0.92. This is one part of the list.

Assay: chemical genetic growth profiling, strain panel (AID 1159580);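 further: tested at 20 µM; growth read once vehicle control cultures reached saturation at 30 °C; 1 = growth at the plate median or of vehicle wells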
Conditions: S. cerevisiae deletion strains, growth OD

Measured: normalized growth

CC(=O)Oc1ccc2c(c1C(C)C)CCC1C(C)(C)CCC[C@]21C (stereo not given in full)
inactive: locus YAL013W, strain DEP1, stronger effect = lower value 1.02 | locus YAL021C, strain ccr4, stronger effect = lower value 0.996 | locus YAL026C, strain drs2, stronger effect = lower value 1.03 | locus YAL030W, strain snc1, stronger effect = lower value 1.01 | locus YBL061C, strain skt5, stronger effect = lower value 1.03 | locus YBR009C, strain hhf1, stronger effect = lower value 1.02 | locus YBR021W, strain FUR4, stronger effect = lower value 1.01 | locus YBR023C, strain chs3, stronger effect = lower value 1.03 | locus YBR171W, strain sec66, stronger effect = lower value 1.03 | locus YBR229C, strain ROT2, stronger effect = lower value 1.02 | locus YBR231C, strain swc5, stronger effect = lower value 1.03 | locus YBR279W, strain paf1, stronger effect = lower value 1.02 | locus YCL011C, strain gbp2, stronger effect = lower value 1.02 | locus YCL016C, strain dcc1, stronger effect = lower value 1.02 | locus YCL029C, strain bik1, stronger effect = lower value 0.997 | locus YCL061C, strain MRC1, stronger effect = lower value 1.01 | locus YCL069W, strain vba3, stronger effect = lower value 1.01 | locus YCR088W, strain abp1, stronger effect = lower value 1.02 | locus YDL005C, strain med2, stronger effect = lower value 1.02 | locus YDL035C, strain GPR1, stronger effect = lower value 1.03 | locus YDL040C, strain nat1, stronger effect = lower value 1 | locus YDL074C, strain BRE1, stronger effect = lower value 1.05 | locus YDL101C, strain DUN1, stronger effect = lower value 1.03 | locus YDL134C, strain PPH21, stronger effect = lower value 1.02 | locus YDL185W, strain tfp1, stronger effect = lower value 1 | locus YDL192W, strain arf1, stronger effect = lower value 1.01 | locus YDR001C, strain nth1, stronger effect = lower value 1.02 | locus YDR069C, strain doa4, stronger effect = lower value 1.02 | locus YDR101C, strain arx1, stronger effect = lower value 0.995 | locus YDR137W, strain rgp1, stronger effect = lower value 1.01 | locus YDR150W, strain NUM1, stronger effect = lower value 0.995 | locus YDR159W, strain sac3, stronger effect = lower value 1.06 | locus YDR162C, strain NBP2, stronger effect = lower value 1.02 | locus YDR195W, strain ref2 1.01 | locus YDR297W, strain sur2, stronger effect = lower value 1.01 | locus YDR318W, strain mcm21, stronger effect = lower value 0.996 | locus YDR334W, strain swr1, stronger effect = lower value 1.02 | locus YDR335W, strain msn5, stronger effect = lower value 1.02 | locus YDR388W, stronger effect = lower value 0.994 | locus YDR392W, strain spt3, stronger effect = lower value 0.997 | locus YDR502C, strain sam2, stronger effect = lower value 1.01 | locus YEL003W, strain gim4, stronger effect = lower value 1.02 | locus YEL037C, strain rad23, stronger effect = lower value 1.01 | locus YEL061C, strain CIN8 (second series), stronger effect = lower value 1.02 | locus YEL061C, strain CIN8, stronger effect = lower value 1.01 | locus YER015W, strain faa2, stronger effect = lower value 1.02 | locus YER016W, strain bim1, stronger effect = lower value 1.02 | locus YER110C, stronger effect = lower value 0.998 | locus YER111C, strain swi4, stronger effect = lower value 1.01 | locus YER155C, strain BEM2 (second series), stronger effect = lower value 1.04 | locus YER155C, strain BEM2, stronger effect = lower value 1.01 | locus YER167W, strain BCK2, stronger effect = lower value 1.01 | locus YFR010W, strain ubp6, stronger effect = lower value 1.04 | locus YGL078C, strain dbp3, stronger effect = lower value 1.01 | locus YGL086W, strain mad1, stronger effect = lower value 0.99 | locus YGL167C, strain pmr1, stronger effect = lower value 1.02 | locus YGL173C, strain kem1, stronger effect = lower value 1.02 | locus YGL227W, strain vid30, stronger effect = lower value 1.02 | locus YGL240W, strain doc1, stronger effect = lower value 1.02 | locus YGL248W, strain PDE1, stronger effect = lower value 1.02 | locus YGL253W, strain hxk2, stronger effect = lower value 1.03 | locus YGR135W, strain pre9, stronger effect = lower value 0.99 | locus YGR252W, strain gcn5, stronger effect = lower value 1.02 | locus YHR013C, strain ard1, stronger effect = lower value 1.04 | locus YHR027C, strain rpn1, stronger effect = lower value 1.02 | locus YHR030C, strain SLT2, stronger effect = lower value 0.969 | locus YHR079C, strain IRE1 (second series), stronger effect = lower value 0.985 | locus YHR079C, strain IRE1, stronger effect = lower value 0.973 | locus YHR094C, strain hxt1, stronger effect = lower value 1 | locus YHR129C, strain ARP1, stronger effect = lower value 1.01 | locus YHR142W, strain chs7, stronger effect = lower value 1.05 | locus YHR200W, strain rpn10, stronger effect = lower value 1 | locus YIL066C, strain RNR3, stronger effect = lower value 1.03 | locus YIL073C, strain SPO22, stronger effect = lower value 1.04 | locus YIL125W, strain kgd1, stronger effect = lower value 1 | locus YIR030C, strain dcg1, stronger effect = lower value 1 | locus YJL092W, strain hpr5, stronger effect = lower value 1.02 | locus YJL095W, strain BCK1 (second series), stronger effect = lower value 1.04 | locus YJL095W, strain BCK1, stronger effect = lower value 1.04 and 0.976 | locus YJL115W, strain asf1, stronger effect = lower value 1.04 | locus YJL129C, strain trk1, stronger effect = lower value 0.995 | locus YJL134W, strain LCB3, stronger effect = lower value 1.01 | locus YJL154C, strain vps35, stronger effect = lower value 1.01 | locus YJL164C, strain tpk1, stronger effect = lower value 1 | locus YJL166W, strain qcr8, stronger effect = lower value 1.03 | locus YJL168C, strain set2, stronger effect = lower value 0.996 | locus YJL187C, strain SWE1 (second series), stronger effect = lower value 1.02 | locus YJL187C, strain SWE1, stronger effect = lower value 1.01 | locus YJR043C, strain POL32, stronger effect = lower value 1.03 | locus YJR066W, strain TOR1, stronger effect = lower value 0.918 | locus YKL009W, strain mrt4, stronger effect = lower value 1.01 | locus YKL068W, stronger effect = lower value 0.997 | locus YKL085W, strain MDH1 (second series), stronger effect = lower value 1.01 | locus YKL085W, strain MDH1, stronger effect = lower value 1.01 | locus YKL160W, strain elf1, stronger effect = lower value 1.01 | locus YKR001C, strain vps1, stronger effect = lower value 1.01 | locus YKR026C, strain gcn3, stronger effect = lower value 1.03 | locus YKR091W, strain srl3, stronger effect = lower value 1.01 | locus YLL001W, strain dnm1, stronger effect = lower value 1 | locus YLL026W, stronger effect = lower value 1.02 | locus YLL041C, strain sdh2, stronger effect = lower value 1.02 | locus YLR027C, strain aat2, stronger effect = lower value 1.02 | locus YLR039C, strain RIC1, stronger effect = lower value 1.02 | locus YLR058C, strain SHM2, stronger effect = lower value 1.02 | locus YLR102C, strain apc9, stronger effect = lower value 0.999 | locus YLR113W, strain HOG1, stronger effect = lower value 1 | locus YLR221C, strain rsa3, stronger effect = lower value 1.02 | locus YLR258W, strain gsy2, stronger effect = lower value 1.01 | locus YLR262C, strain YPT6 (second series), stronger effect = lower value 1.01 | locus YLR262C, strain YPT6, stronger effect = lower value 1.06 | locus YLR268W, strain sec22, stronger effect = lower value 1 | locus YLR320W, strain mms22, stronger effect = lower value 1.04 | locus YLR330W, strain CHS5, stronger effect = lower value 1.01 | locus YLR342W, strain FKS1 (second series), stronger effect = lower value 1.01 | locus YLR342W, strain FKS1, stronger effect = lower value 1.02 | locus YLR357W, strain rsc2, stronger effect = lower value 1.04 | locus YLR370C, strain arc18, stronger effect = lower value 1.02 | locus YLR371W, strain rom2, stronger effect = lower value 0.99 | locus YLR384C, strain iki3, stronger effect = lower value 1.03 | locus YLR418C, strain cdc73, stronger effect = lower value 1 | locus YML016C, strain PPZ1, stronger effect = lower value 1.02 | locus YML032C, strain rad52, stronger effect = lower value 1.01 | locus YML120C, strain ndi1, stronger effect = lower value 1.01 | locus YML124C, strain tub3, stronger effect = lower value 1 | locus YMR058W, strain fet3, stronger effect = lower value 1.03 | locus YMR078C, strain ctf18, stronger effect = lower value 1 | locus YMR125W, strain sto1, stronger effect = lower value 1.03 | locus YMR129W, stronger effect = lower value 1.03 | locus YMR205C, strain PFK2, stronger effect = lower value 0.995 | locus YMR223W, strain ubp8, stronger effect = lower value 1.01 | locus YMR231W, strain pep5, stronger effect = lower value 1.01 | locus YMR263W, strain SAP30, stronger effect = lower value 1.02 | locus YMR307W, strain GAS1, stronger effect = lower value 1.02 | locus YNL067W, strain RPL9B, stronger effect = lower value 1.01 | locus YNL071W, strain lat1, stronger effect = lower value 1.01 | locus YNL128W, strain TEP1, stronger effect = lower value 1.02 | locus YNL153C, strain GIM3, stronger effect = lower value 1.02 | locus YNL183C, strain NPR1, stronger effect = lower value 0.928 | locus YNL209W, strain ssb2, stronger effect = lower value 1.02 | locus YNL233W, strain BNI4, stronger effect = lower value 1.02 | locus YNL248C, strain rpa49, stronger effect = lower value 1.02 | locus YNL250W, strain rad50, stronger effect = lower value 0.992 | locus YNL271C, strain bni1, stronger effect = lower value 0.996 | locus YNL298W, strain CLA4, stronger effect = lower value 1.01 | locus YNL307C, strain MCK1, stronger effect = lower value 1 | locus YNL322C, strain KRE1 (second series), stronger effect = lower value 1.01 | locus YNR049C, strain mso1, stronger effect = lower value 1.04 | locus YNR052C, strain pop2, stronger effect = lower value 0.995 | locus YOL012C, strain htz1 1.05 | locus YOL147C, strain pex11, stronger effect = lower value 0.999 | locus YOR001W, strain rrp6, stronger effect = lower value 1.02 | locus YOR061W, strain CKA2, stronger effect = lower value 1.02 | locus YOR069W, strain VPS5, stronger effect = lower value 1.01 | locus YOR070C, strain gyp1, stronger effect = lower value 1.02 | locus YOR080W, strain dia2, stronger effect = lower value 1.02 | locus YOR083W, strain WHI5, stronger effect = lower value 1.01 | locus YOR106W, strain vam3, stronger effect = lower value 1.02 | locus YOR136W, strain idh2, stronger effect = lower value 0.99 | locus YOR144C, strain elg1, stronger effect = lower value 0.996 | locus YOR184W, strain ser1, stronger effect = lower value 0.996 | locus YOR231W, strain MKK1, stronger effect = lower value 0.97 | locus YOR265W, strain rbl2, stronger effect = lower value 1.04 | locus YOR270C, strain vph1, stronger effect = lower value 1.01 | locus YOR290C, strain snf2, stronger effect = lower value 1 | locus YOR316C, strain cot1, stronger effect = lower value 0.998 | locus YPL051W, strain arl3, stronger effect = lower value 1.02 | locus YPL078C, strain atp4, stronger effect = lower value 1 | locus YPL106C, strain sse1, stronger effect = lower value 1.02 | locus YPL240C, strain hsp82, stronger effect = lower value 1.02 | locus YPL256C, strain CLN2, stronger effect = lower value 0.966 | locus YPR119W, strain clb2, stronger effect = lower value 0.992 | locus YPR141C, strain kar3, stronger effect = lower value 1 | locus YPR163C, strain tif3, stronger effect = lower value 0.996 | locus YPR167C, strain met16, stronger effect = lower value 0.995 | strain wtn01, stronger effect = lower value 1
